According to paper PMC4336329 (PLoS ONE, 2015):
Hit rate of the full screen: of about 310,000 compounds, about 14,000 (4.5%) showed an effect of 50% or more. Effects have a minus sign here. What follows is part of a selection rich in strong results, with near analogues and random picks from the rest.

Molecular target: human ether-à-go-go-related gene (hERG) potassium channel (human, UniProt Q12809)
Assay: primary screen, population patch clamp on CHO cells stably expressing hERG; higher = less effect of the substance
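Also: peak tail current of the secondary pulse compared with the same well before compound.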

human ether-à-go-go-related gene (hERG) potassium channel, sequence (Q12809 whole entry, looked up): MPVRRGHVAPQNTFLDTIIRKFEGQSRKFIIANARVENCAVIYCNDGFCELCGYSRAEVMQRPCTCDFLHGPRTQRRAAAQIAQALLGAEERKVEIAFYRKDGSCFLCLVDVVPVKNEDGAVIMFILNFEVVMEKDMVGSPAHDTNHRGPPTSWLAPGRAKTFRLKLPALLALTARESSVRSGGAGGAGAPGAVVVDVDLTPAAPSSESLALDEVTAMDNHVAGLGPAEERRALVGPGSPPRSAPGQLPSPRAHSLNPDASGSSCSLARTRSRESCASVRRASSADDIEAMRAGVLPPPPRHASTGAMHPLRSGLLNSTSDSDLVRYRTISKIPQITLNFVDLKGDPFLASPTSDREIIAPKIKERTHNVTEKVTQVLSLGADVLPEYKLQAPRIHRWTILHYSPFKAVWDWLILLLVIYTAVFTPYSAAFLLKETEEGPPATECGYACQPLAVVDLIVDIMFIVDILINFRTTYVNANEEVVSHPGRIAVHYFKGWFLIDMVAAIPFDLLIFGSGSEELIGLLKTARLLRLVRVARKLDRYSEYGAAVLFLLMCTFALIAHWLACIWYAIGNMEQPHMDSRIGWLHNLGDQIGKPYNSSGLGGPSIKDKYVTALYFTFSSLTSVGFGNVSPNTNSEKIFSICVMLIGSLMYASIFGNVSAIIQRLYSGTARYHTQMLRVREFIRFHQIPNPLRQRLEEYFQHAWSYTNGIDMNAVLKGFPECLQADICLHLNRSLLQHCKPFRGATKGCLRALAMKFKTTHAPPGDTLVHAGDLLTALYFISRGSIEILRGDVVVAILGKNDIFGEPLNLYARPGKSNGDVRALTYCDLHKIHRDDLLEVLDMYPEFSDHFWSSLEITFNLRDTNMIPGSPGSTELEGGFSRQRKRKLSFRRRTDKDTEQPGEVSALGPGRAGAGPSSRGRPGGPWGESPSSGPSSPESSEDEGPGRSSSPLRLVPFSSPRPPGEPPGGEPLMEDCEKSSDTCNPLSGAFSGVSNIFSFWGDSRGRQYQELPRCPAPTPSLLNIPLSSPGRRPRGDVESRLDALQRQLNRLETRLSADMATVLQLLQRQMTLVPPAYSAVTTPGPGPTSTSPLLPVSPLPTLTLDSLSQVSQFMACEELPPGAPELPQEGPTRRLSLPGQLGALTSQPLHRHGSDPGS

SMILES | hERG current change (%, negative = inhibition) at 10uM
COc1cc(CCCN2C(=S)NC[C@H]2Cc2ccc(O)cc2)cc(OC)c1OC | -16.4%
COC(=O)c1ccc(N2C(=O)C3CC(C)=C(C)CC3C2=O)cc1 (stereo not shown) | 3.73%
CC(C)(CN1CCN(Cc2ccccc2)CC1)NS(=O)(=O)c1ccccc1 | -39.6%
O=C(CCCN1C(=O)c2ccccc2C1=O)Nc1ccc(S(=O)(=O)N2CCCCC2)cc1 | -28.8%
CC(C)NC(=O)C1(O)c2ccccc2NC(=O)N1c1ccc(Cl)c(Cl)c1 (stereo not shown) | 9.1%
O=c1c2c3nc4ccccc4nc3n(CC3CCCO3)c2ncn1CCc1ccccc1 (stereo not shown) | -5.67%
O=C(C1=C[C@@H](c2ccc3c(c2)OCO3)C[C@@H](OCCCCO)O1)N1CCN(Cc2ccc3c(c2)OCO3)CC1 | -65.9%
CCOc1cc(CNCCCN2CCOCC2)cc(Cl)c1OCC(=O)NC(C)(C)C.Cl | 5.38%
CCOc1ccc(NS(=O)(=O)c2ccc(C(=O)NC3CCN(Cc4ccccc4)CC3)cc2)cc1 | 3.07%
O=S(=O)(c1cccc(COc2c(Cl)cccc2Cl)c1)N1CCOCC1 | -12%
Cc1ccc(S(=O)(=O)Nc2cc3c(cc2N2CCOCC2)n(C)c(=O)c(=O)n3C)cc1 | -9.6%
COc1ccc(NC(=O)CN2CCN(S(=O)(=O)c3ccc(Cl)cc3)CC2)cc1 | -79.7%
N#CC1=C(N)Oc2cc(O)ccc2C1c1cccnc1 (stereo not shown) | 27.4%
Cc1ccc(C(=O)c2coc3ccc(O)c(CN4CCN(C)CC4)c23)cc1 | -51.2%
Oc1ccc(/C=N/NC2=NCCCCC2)cc1 | -16.2%
Cc1cc(C)c2nc(SCC(=O)NC(=O)c3cccn3C)cc(C)c2c1 | -2.66%
CC(C)(C)OC(=O)N1CCCN(C(=O)Nc2ccc(OC(F)(F)F)cc2)CC1 | -22.6%
Clc1ccc(-n2nnnc2-c2ccccc2)cc1 | -0.933%
COc1cccc(N2CCN(C3CC(=O)N(c4ccc(Cl)c(Cl)c4)C3=O)CC2)c1 (stereo not shown) | -0.0262%
O=S(=O)(Nc1ccncc1)c1ccc(Cl)c(Cl)c1 | 18.4%
COc1ccc(C(=O)N2CCN(Cc3ccccc3C(F)(F)F)CC2)cc1.O=C(O)C(=O)O | -1.25%
C=CCn1c(=O)c(C(=O)NC(C)c2ccccc2)c(O)c2ccccc21 (stereo not shown) | 18.3%
CC(=O)N(CCc1cccc(C)c1)Cc1cc2cc(C)ccc2[nH]c1=O | -5.71%
COC(=O)Nc1ccc(OC)c(OC)c1 | 4.01%

SMILES | hERG current change (%, negative = inhibition) at 10uM
Cc1c(/C(O)=C2/C(=O)C(=O)N(CCN3CCOCC3)C2c2cccs2)cnn1-c1ccccc1 (stereo not shown) | 13.6%
COc1ccc(C2CN(C)CC2C(=O)c2ccc(C)cc2)cc1Cl (stereo not shown) | -63%
O=C(NC1CCCN(CCc2ccccc2)C1)c1c(F)cccc1F (stereo not shown) | -46.2%
Cl.O=C1c2ccccc2C(=O)N1CC#CCN1CCN(C2CCCCC2)CC1 | -40.8%
Cc1cc(-c2n[nH]c(=S)n2/N=C/C=C/c2ccccc2)n[nH]1 | 6.76%
CN(Cc1ccc(Cl)cc1)C(=O)c1cc(S(=O)(=O)N2CCOCC2)ccc1N1CCCC1 | -72.8%
O=C(c1ccncc1)N1CCN(S(=O)(=O)c2ccc(F)cc2)CC1 | 15.2%
Cc1ccc(C)c2[nH]c(=O)c(CN(Cc3ccco3)C(=O)Nc3ccccc3)cc12 | 1.89%
O=C(/C=C/c1ccccc1)N1CCCN(C(=O)/C=C/c2ccccc2)CC1 | -68.5%
Nn1c(Nc2ccccc2)nc2ccccc2c1=O | 14.2%
COC(=O)CNC(=O)c1ccccc1C | 11.2%
CCOc1ccccc1NC(=O)CCS(=O)(=O)c1ccc(OC)cc1 | -0.411%
O=C(Nc1nc2ccc(Cl)cc2s1)C1CC1 | 28.7%
Cc1ccc(CN2CCC(n3nccc3NC(=O)c3ccccc3C)CC2)o1 | -25.9%
O=C(COC(=O)c1cc([N+](=O)[O-])ccc1N1CCOCC1)Nc1ccc(Cl)cc1 | -28.2%
Cc1ccc(CN2CC(C(=O)N3CCN(S(=O)(=O)c4cccc(F)c4)CC3)CC2=O)cc1 (stereo not shown) | -32.6%
C=CCN(c1ccccc1)S(=O)(=O)c1cccc(C(=O)O)c1 | 16%
CCC(C)NC(=O)COC(=O)c1cccnc1Nc1ccccc1F (stereo not shown) | 8.21%
FC(F)Oc1ccc(NC(=S)Nc2ccc3cn[nH]c3c2)cc1 | -79.5%
C=C(C)COc1ccc(-c2[nH]ncc2Oc2ccccc2OCC)c(O)c1 | 4.65%
CC(NC(=O)NC1CCCCC1)C(c1cccs1)N1CCN(Cc2ccccc2)CC1 (stereo not shown) | -56.7%
CCCCCCCNC(=O)C1(CC2CC(c3cccc(Br)c3)=NO2)CCN(C(=O)c2ccccc2)CC1 (stereo not shown) | -71%
CCOCCCNC(=S)N1C2CCC1CC(NC(=O)NC1CCCCC1)C2 (stereo not shown) | 1.88%
CCOc1ccc(Br)cc1CNCCN1CCOCC1 | 1.31%

SMILES | hERG current change (%, negative = inhibition) at 10uM
CCCN(CC(=O)Nc1cccc(Br)c1)CC(=O)Nc1ccc(F)c(F)c1F | -10.1%
COC(=O)C1=C(C(=O)OC)[C@@H]2N(C)c3ccc(OC)cc3[C@@]23C[C@@H](C(=O)OC)N(C(=O)COCc2ccccc2)C3=N1 | -55%
CC(C)NC(=O)C1CCN(C2CCN(Cc3nc4ccccc4s3)CC2)CC1 | -65.2%
CC1CCCCN1CC(O)COCc1ccccc1.Cl (stereo not shown) | 5.66%
O=C(Nc1nc2ccccc2n1Cc1ccc(Cl)cc1)c1ccco1 | 5.47%
Cc1cc2occ(CC(=O)N(CC(C)C)c3c(N)n(Cc4ccccc4)c(=O)[nH]c3=O)c2cc1C | -18.4%
NC(=O)CSc1nc2sc(-c3ccccc3)cc2c(=O)n1N | 11%
CCOc1ccc(NC(=O)COc2nsnc2N2CCCCC2)cc1 | 21.6%
C=C(C)c1cccc(C(C)(C)NC(=O)N2CCN(C/C=C/c3ccccc3)CC2)c1 | -62.9%
O=[N+]([O-])c1c(Nc2ccc(O)cc2)cc(Cl)c2nonc12 | -26.1%
O=C(c1ccco1)N1CCN(c2ncnc3c(-c4ccc(Cl)cc4)nsc23)CC1 | 4.82%
Cc1ccc(C(=O)NC2CCN(S(=O)(=O)c3ccc(F)cc3)CC2)cc1 | 11.6%
O=C(c1cc(COc2ccc(F)cc2Cl)on1)N1CCCC(c2ccccc2)C1 (stereo not shown) | -5.56%
CCOC(=O)C1(Cc2cccc(OC)c2)CCN(Cc2cccc3cnccc23)CC1 | -39.3%
CC1(C)OC(=O)C(=CNc2ccccc2)C(=O)O1 | -4.48%
COc1ccc(NC(=O)CSc2nc3ccccc3nc2N2CCCC2)c(OC)c1 | 24.1%
CC(=O)OC1N=C(c2ccccc2Cl)c2cc(Br)ccc2NC1=O (stereo not shown) | -40.3%
Cl.c1ccc(-c2ccc(OCCN3CCOCC3)cc2)cc1 | 3.74%
O=C(c1ccc(Cl)cc1)N1CCC2(CC1)OCCO2 | 13.2%
O=C(CNc1ccc(Br)cc1)NNC1=NCCC1 | 1.72%
COc1ccc(S(=O)(=O)NCC2CCCN(Cc3cn(C)nc3C)C2)cc1 (stereo not shown) | 8.1%
O=c1c2ccccc2c(=O)n(-c2ccccc2)n1CCCCBr | -63.5%
CCCCn1c(NCc2ccc(N(C)C)cc2)nc2ccccc21 | -43.7%
O=C(c1ccc(Cl)cc1)N1CCN(CCOc2ccccc2)CC1 | -60.1%

SMILES | hERG current change (%, negative = inhibition) at 10uM
COc1ccc(CCNC(=O)C2CC(c3cccc([N+](=O)[O-])c3)=NO2)cc1 (stereo not shown) | -21.8%
CCCn1cnc2c(=S)nc(N)[nH]c21 | 16.3%
COCc1cc(CN2CCN(Cc3ccsc3)C(CCO)C2)ccc1OC (stereo not shown) | -82.9%
COc1ccc(N2CCN(C(CNC(=O)c3ccc4c(c3)OCO4)c3cccnc3)CC2)cc1 (stereo not shown) | -16.2%
Cc1ccc(C(=O)NCCCN2CCN(CCCNC(=O)c3ccc(C)cc3)CC2)cc1 | -67.5%
COc1ccc(-n2cc(CN3CCC(OC)CC3)c(-c3cccc(F)c3)n2)cc1 | -13.5%
COc1ccccc1N1CCN(CCNC(=O)Nc2cccc(C)c2C)CC1 | -68.8%
CC(OC(=O)CSc1ccc([N+](=O)[O-])cc1)C(=O)NC1CC1 (stereo not shown) | -14.7%
O=C(NCc1cccnc1)c1cccc(-c2cc3ccccc3oc2=O)c1 | -63.9%
CC(OC(=O)c1ccccc1C(=O)N(C)c1ccccc1)C(=O)Nc1ccccc1[N+](=O)[O-] (stereo not shown) | -45.5%
CCOC(=O)c1c(C)n(C)c2ccc(OCC(O)CNC(CC)CO)cc12 (stereo not shown) | -7.11%
CC(=O)OCC(OC(C)=O)C(OC(C)=O)C(OC(C)=O)C(=O)Nc1ccccc1 (stereo not shown) | 16.6%
Cc1cc(F)ccc1NC(=O)c1ccc(NS(=O)(=O)c2cc(C(C)(C)C)ccc2C)cc1 | 0.887%
COc1ccc(OC)c(C2CC(c3ccc(NS(C)(=O)=O)cc3)=NN2C(=O)c2ccccc2)c1 (stereo not shown) | -67.2%
Cc1ccc(C(=O)COC(=O)CNC(=O)C(c2ccccc2)c2ccccc2)cc1[N+](=O)[O-] | 4.33%
C=CCn1c2ccccc2c2nnc(SCC(=O)NC(C(=O)OC)C(C)C)nc21 (stereo not shown) | -15.1%
N#CCC(=O)Nc1ncn(Cc2ccccc2Cl)n1 | 15.4%
CN(C)c1cc[n+](CC(=O)Nc2cc(C(F)(F)F)ccc2Cl)cc1.[Cl-] | 7.63%
CN1CCN(C(=S)SCC(=O)Nc2ccc(Cl)cc2C(=O)c2ccccc2)CC1 | -29.8%
COc1ccc2ccccc2c1CN1CCN(Cc2ccccc2)CC1 | -2.66%
COc1ccc(-c2[nH]ncc2CN(C)Cc2cnccn2)c(OC)c1 | 14%
Cc1ccc(NC(=O)CN(C)C2CCCCC2)cc1Br.Cl | -28.8%
